PubChem BioAssay AID489043 (National Center for Advancing Translational Sciences (NCATS), 2010)
Results filed as inconclusive are left out. A call without a number means that no potency is given here. Calls of active or inactive are those of the source. The call rests on the fitted dose curve; in most records, active means well fitted activation curve with a large enough effect; inconclusive means small, poorly fitted or top-dose-only effect; inactive means flat fitted curve, though single readings scatter.
Further: nearly all actives have a fitted effect of over 65% in size.
Potency means the concentration at half of the fitted maximal effect.

Each compound was assayed against Relaxin receptor 2 (Homo sapiens) (UniProt Q8WXD0) (assay: qHTS Assay for Agonists of the Relaxin Receptor RXFP1: RXFP2 Hit Validation). Conditions: HEK293 RXFP2 cAMP TR-FRET, 30 min; series mostly up to 115 µM.
Relaxin receptor 2 (Homo sapiens), sequence (Q8WXD0 whole entry, looked up): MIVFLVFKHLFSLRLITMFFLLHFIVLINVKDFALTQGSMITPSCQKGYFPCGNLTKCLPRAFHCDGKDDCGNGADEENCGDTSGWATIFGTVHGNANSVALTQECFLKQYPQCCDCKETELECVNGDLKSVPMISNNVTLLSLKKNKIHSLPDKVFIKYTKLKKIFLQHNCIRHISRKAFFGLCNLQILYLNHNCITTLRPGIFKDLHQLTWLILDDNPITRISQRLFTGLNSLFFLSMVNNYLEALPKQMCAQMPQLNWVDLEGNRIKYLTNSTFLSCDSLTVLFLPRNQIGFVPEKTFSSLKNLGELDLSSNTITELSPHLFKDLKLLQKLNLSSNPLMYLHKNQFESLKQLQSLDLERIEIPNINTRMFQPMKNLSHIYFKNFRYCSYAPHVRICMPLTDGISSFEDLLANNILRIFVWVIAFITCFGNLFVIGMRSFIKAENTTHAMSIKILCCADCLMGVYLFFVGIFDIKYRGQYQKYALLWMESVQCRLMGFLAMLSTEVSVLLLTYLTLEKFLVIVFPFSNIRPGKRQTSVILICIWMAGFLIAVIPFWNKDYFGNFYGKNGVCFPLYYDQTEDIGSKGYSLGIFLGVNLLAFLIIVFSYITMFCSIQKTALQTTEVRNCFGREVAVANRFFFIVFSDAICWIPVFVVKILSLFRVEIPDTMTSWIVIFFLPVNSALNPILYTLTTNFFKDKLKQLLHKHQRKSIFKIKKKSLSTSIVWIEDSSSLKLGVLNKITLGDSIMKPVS
How it was run: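 Selectivity counter-assay for cAMP accumulation: RXFP2-HEK293 cells given compounds with Ro 20174 for 30 min at 37C, then lysed for TR-FRET cAMP detection. Data scaled to 29 nM porcine relaxin (100%); Hill-equation EC50.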
For `O=C(CN1C(=O)c2cccc3cccc(c23)C1=O)NCCN1CCOCC1`, the Potency was “inactive”. `Cc1ccc(CN(C)C(=O)c2ccccc2NC(=O)c2ccccc2)o1` was tested, and the Potency was “inactive”. With `Cc1ccccc1OCC(=O)Nc1sc(C(=O)Nc2cccc(C)c2C)c(C)c1C#N` the Potency was 6.9 µM (active). In the case of `CCN(CC)CCCN1C=C2C(=O)C(C)(OC(=O)C3CCCC3)C(=O)C=C2C=C1c1ccsc1` (stereo unspecified), the Potency is reported as “inactive”. In the case of `Cc1cc2nc3ccc(=[N+](C)C)cc-3sc2cc1N`, the Potency is reported as “inactive”. `O=C(CCc1nnc2ccc(NCCCN3CCCC3=O)nn12)NCc1ccccc1Cl` was tested, and the Potency was “inactive”. For `CCN(CC)C(=O)c1cc(Cl)ccc1NC(=O)c1ccco1`, the Potency was “inactive”. `COc1ccc(CN2C(=O)c3cccnc3C2=O)cc1S(=O)(=O)NC1CCCCC1` was tested, and the Potency was 34.6 µM (active). For `CC[N+](CC)(CCCCS(=O)(=O)[O-])CCNP1(=O)C=C(c2ccccc2)OC(c2ccccc2)=C1`, the Potency was 34.6 µM (active). With `Cc1ccc(C(=O)Nc2ccccc2C(=O)NCc2ccco2)cc1` the Potency was “inactive”. For `Cc1cc(C)c(C(=O)CSc2n[nH]c(=O)n2C2CC2)cc1C`, the Potency was “inactive”. For `O=C(Nc1ccccc1C(=O)Nc1ccccc1C(=O)NCc1ccco1)c1ccco1`, the Potency was “inactive”. In the case of `CC(=O)c1sc(NC(=O)C(C)C)nc1C`, the Potency is reported as 15.4 µM (active). `O=C(Nc1ccccc1C(=O)N1CCNCC1)c1ccco1` was tested, and the Potency was “inactive”. For `C=C[C@@]1(C)CC(=O)[C@]2(O)[C@@]3(C)[C@@H](O)CCC(C)(C)[C@@H]3[C@H](O)[C@H](OC(C)=O)[C@@]2(C)O1`, the Potency was 0.0488 µM (active). `Cc1cc(C)nc(/N=C(\N)Nc2ccc(S(=O)(=O)Nc3nccc(C)n3)cc2)n1` was tested, and the Potency was 34.6 µM (active).
